Experimental findings from PubChem BioAssay (NCATS) are described below.

The structures appear in SMILES notation. Records with an inconclusive call do not appear. Activity calls are given as the source filed them. Unless noted, the call rests on the fitted dose curve.

Experiment [1] is described as follows: qHTS for Inhibitors of the Functional Ribonucleoprotein Complex (vRNP) of Lassa (LASV) Arenavirus: LASV Primary Screen - GLuc reporter signal (AID 1347082; calls by dose curve; tested in HEK293 reporter line; further: nearly all actives have a fitted effect of over 60% in size). For orientation: In qHTS, concentration-response curves come from the screen itself.
Experiment [2] can be described thus: qHTS for Inhibitors of the Functional Ribonucleoprotein Complex (vRNP) of Lassa (LASV) Arenavirus: Viability assay - alamar blue signal for LASV Primary Screen (AID 1347083; calls by dose curve; tested in HEK293 reporter line; further: nearly all actives have a fitted effect of over 80% in size).
Experiment [3] in a line: qHTS for Inhibitors of the Functional Ribonucleoprotein Complex (vRNP) of Lymphocytic Choriomeningitis Arenaviruses (LCMV): Viability assay - alamar blue signal for LCMV Primary Screen (AID 1347085; calls by dose curve; tested in HEK293 reporter line; further: nearly all actives have a fitted effect of over 80% in size).
Experiment [4] deals with Nucleoprotein (Lymphocytic choriomeningitis virus (strain Armstrong)) (UniProt P09992). The experiment is described as follows: qHTS for Inhibitors of the Functional Ribonucleoprotein Complex (vRNP) of Lymphocytic Choriomeningitis Arenaviruses (LCMV): LCMV Primary Screen - GLuc reporter signal (AID 1347086). Further: nearly all actives have a fitted effect of over 70% in size.
Sequence of Nucleoprotein (Lymphocytic choriomeningitis virus (strain Armstrong)) (P09992 whole entry, looked up): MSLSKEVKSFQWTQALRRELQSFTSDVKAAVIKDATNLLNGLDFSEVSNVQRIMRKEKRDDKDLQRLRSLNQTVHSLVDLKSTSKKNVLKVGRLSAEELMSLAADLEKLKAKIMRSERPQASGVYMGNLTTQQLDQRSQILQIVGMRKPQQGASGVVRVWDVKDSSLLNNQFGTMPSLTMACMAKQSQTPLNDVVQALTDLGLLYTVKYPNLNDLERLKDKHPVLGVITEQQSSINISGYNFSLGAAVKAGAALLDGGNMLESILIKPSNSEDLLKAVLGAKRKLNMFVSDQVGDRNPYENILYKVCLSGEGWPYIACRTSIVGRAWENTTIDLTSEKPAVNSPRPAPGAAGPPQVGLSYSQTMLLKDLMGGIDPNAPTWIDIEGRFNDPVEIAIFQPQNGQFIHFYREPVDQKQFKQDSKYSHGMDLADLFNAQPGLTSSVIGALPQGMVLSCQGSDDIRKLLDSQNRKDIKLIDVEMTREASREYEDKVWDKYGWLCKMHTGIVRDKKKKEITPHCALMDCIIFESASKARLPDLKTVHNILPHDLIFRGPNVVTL
Potency means the concentration at half of the fitted maximal effect.

Regarding `O=C(NOC[C@H](O)CO)c1ccc(F)c(F)c1Nc1ccc(I)cc1F`, the Potency result in experiment [1], in experiment [2], in experiment [3] and in experiment [4] was “inactive” each time.
With `CC(C)(C)C(O)/C=C/c1ccc2c(c1)OCO2` (stereo not drawn), the Potency entry in experiment [1], in experiment [2], in experiment [3] and in experiment [4] was “inactive” in each case.
With `COc1nc(C)cnc1NS(=O)(=O)c1cccnc1-c1ccc(-c2nnco2)cc1`, the Potency result in experiment [1], in experiment [2], in experiment [3] and in experiment [4] was “inactive” in each case.
For the molecule `Cc1cc(C=c2sc3nc4ccccc4n3c2=O)c(C)n1-c1ccccc1`, the Potency result in experiment [1], in experiment [2], in experiment [3] and in experiment [4] was “inactive” throughout.
For the molecule `Cc1c(CN2CCN(C(=O)C(C)C)CC2)sc2c(N3CCOCC3)nc(-c3cnc(N)nc3)nc12`, the Potency in experiment [1] is 273 nM (active); in experiment [2], 137 nM (active); in experiment [3], 273 nM (active); in experiment [4], 217 nM (active).
As for `C=CC(=O)Nc1cccc(Oc2nc(Nc3ccc(N4CCN(C)CC4)cc3OC)ncc2Cl)c1`, the Potency result in experiment [1] and in experiment [4] was “inactive” throughout. Besides, the Potency was 38.5 nM (active) in experiment [2] and 48.5 nM (active) in experiment [3].
Take `Cc1c(C(=O)Nc2ccc(N3C[C@@H](C)O[C@@H](C)C3)nc2)cccc1-c1ccc(OC(F)(F)F)cc1`: the Potency result in experiment [1], in experiment [2], in experiment [3] and in experiment [4] was “inactive” each time.
For the molecule `CC(C)(C)COc1ccc(-n2cc(C(=O)O)cn2)cc1C#N`, the Potency entry in experiment [1], in experiment [2], in experiment [3] and in experiment [4] was “inactive” throughout.
Turning to `Cc1cccc(C#Cc2ccccc2)n1`, the Potency entry in experiment [1], in experiment [2], in experiment [3] and in experiment [4] was “inactive” each time.
As to `Cc1ccc(-c2ncn(-c3ccc(Nc4nccc(-c5cccc(N6CCOCC6)c5)n4)cc3)n2)cn1`, the Potency result in experiment [1] and in experiment [4] was “inactive” throughout. In addition, the Potency in experiment [2] and in experiment [3] was 485 nM (active) throughout.
As for `OC[C@H](Cc1ccccc1)Nc1nc(Oc2ccc3c(c2)CCC3)nc2c1ncn2Cc1ccc(-c2ccccc2)cc1`, the Potency entry in experiment [1], in experiment [2], in experiment [3] and in experiment [4] was “inactive” in each case.
Regarding `CN(C)CC/C=C1/c2ccccc2COc2ccc(CC(=O)O)cc21`, the Potency entry in experiment [1], in experiment [2], in experiment [3] and in experiment [4] was “inactive” throughout.
With `c1ccc2occc2c1`, the Potency result in experiment [1], in experiment [2], in experiment [3] and in experiment [4] was “inactive” each time.
For `CCC(C(=O)O)c1ccc(N2Cc3ccccc3C2=O)cc1` (stereo not drawn), the Potency result in experiment [1], in experiment [2], in experiment [3] and in experiment [4] was “inactive” in each case.
As for `Nc1ccc(O)c([N+](=O)[O-])c1`, the Potency entry in experiment [1], in experiment [2], in experiment [3] and in experiment [4] was “inactive” each time.
Take `Clc1ccccc1CN1CCc2sccc2C1`: the Potency entry in experiment [1], in experiment [2], in experiment [3] and in experiment [4] was “inactive” throughout.
`CCCCCCCc1ccc(CCc2cccc(O)c2C(=O)O)cc1`: the Potency result in experiment [1], in experiment [2], in experiment [3] and in experiment [4] was “inactive” in each case.
Turning to `Cc1cccc(-c2nn(C(=S)Nc3ccccc3)cc2-c2ccnc3ccccc23)n1`, the Potency result in experiment [1], in experiment [2], in experiment [3] and in experiment [4] was “inactive” each time.
`Cc1cnc(Nc2ccc(F)cc2Cl)nc1-c1c[nH]c(C(=O)N[C@H](CO)c2cccc(Cl)c2)c1`: the Potency was 19300 nM (active) in experiment [1], 15300 nM (active) in experiment [2], 7690 nM (active) in experiment [3] and 17200 nM (active) in experiment [4].
With `O=C(Nc1ccccc1-c1cn2c(CN3CCNCC3)csc2n1)c1cnc2ccccc2n1`, the Potency entry in experiment [1], in experiment [2], in experiment [3] and in experiment [4] was “inactive” in each case.
Take `CC(C)=CCCC(C)=CCCC(C)=CCSc1ccccc1C(=O)O`: the Potency was 5440 nM (active) in experiment [1], 2430 nM (active) in experiment [2], 9680 nM (active) in experiment [3] and 4320 nM (active) in experiment [4].
Regarding `O=C(O)CCc1ccc(NCc2cccc(Oc3ccccc3)c2)cc1`, the Potency result in experiment [1], in experiment [2], in experiment [3] and in experiment [4] was “inactive” in each case.
Take `CC[C@@H](C)[C@H](NC(=O)[C@H](CC1CCCCC1)NC(=O)c1ccno1)C(=O)N1CCC2(CCc3ccccc32)CC1`: the Potency entry in experiment [1], in experiment [2], in experiment [3] and in experiment [4] was “inactive” each time.
With `CC(=O)Nc1ccc([C@H](C)C(=O)Nc2ncc(C(C)C)s2)cc1`, the Potency in experiment [1] was 3060 nM (active); in experiment [2], 1220 nM (active); in experiment [3], 611 nM (active); in experiment [4], 1090 nM (active).
With `COc1ccc(C2=N[C@H](c3ccc(Cl)cc3)[C@H](c3ccc(Cl)cc3)N2C(=O)N2CCNC(=O)C2)c(OC(C)C)c1`, the Potency entry in experiment [1], in experiment [2], in experiment [3] and in experiment [4] was “inactive” each time.
As to `CC(C)c1ccccc1Cc1cc(C(=O)Nc2ccc(S(=O)(=O)c3ccccc3C(C)(C)C)cc2)c(O)c(O)c1O`, the Potency in experiment [1] is 21700 nM (active); in experiment [2], 19300 nM (active); in experiment [3], 24300 nM (active); in experiment [4] it was 24300 nM (active).
With `CN1CCN(c2c(F)cc3c(=O)c(C(=O)O)cn4c3c2OCN4C)CC1`, the Potency result in experiment [1], in experiment [2], in experiment [3] and in experiment [4] was “inactive” each time.
`CCOC(=O)C(C)Oc1cccc2c(=O)n(CC(=O)Nc3ccc4c(c3)OCCO4)ccc12` (stereo not drawn): the Potency entry in experiment [1], in experiment [2], in experiment [3] and in experiment [4] was “inactive” in each case.
As to `CCCn1c(=O)c2[nH]c(C34CC5CC3C[C@@H](C5)C4)nc2n(CCC)c1=O`, the Potency entry in experiment [1], in experiment [2], in experiment [3] and in experiment [4] was “inactive” throughout.
Consider `COc1ccc(CCN2CCN(CCCc3ccccc3)CC2)cc1OC`, for which the Potency entry in experiment [1], in experiment [2], in experiment [3] and in experiment [4] was “inactive” each time.
`Nc1nc2c(ncn2CCC(CO)CO)c(=O)[nH]1`: the Potency result in experiment [1], in experiment [2], in experiment [3] and in experiment [4] was “inactive” each time.
`COc1c(C)cnc(Cn2cnc3c(Cl)nc(N)nc32)c1C`: the Potency in experiment [1] is 1370 nM (active); in experiment [2], 611 nM (active); in experiment [3] it was 685 nM (active); in experiment [4] it was 344 nM (active).
The matching figures for `COc1cccc2c1CCCC2CCCN1CCN(C2CCCCC2)CC1` (stereo not drawn): “inactive”, “inactive”, “inactive” and “inactive”.
Turning to `OCc1ccccn1`, the Potency result in experiment [1], in experiment [2], in experiment [3] and in experiment [4] was “inactive” throughout.
`O=C(O)c1ccccc1O`: the Potency entry in experiment [1], in experiment [2], in experiment [3] and in experiment [4] was “inactive” in each case.
Turning to `COc1ccc2c(c1)c1c3n2CCN(C)C3=NCC1`, the Potency entry in experiment [1], in experiment [2], in experiment [3] and in experiment [4] was “inactive” in each case.
As for `C/C(=C1\CCOC(=O)S1)N(C=O)Cc1cnc(C)nc1N`, the Potency entry in experiment [1], in experiment [2], in experiment [3] and in experiment [4] was “inactive” each time.
Regarding `O=C(O)[C@H](Cc1c[nH]c2ccccc12)N1C(=O)c2ccccc2C1=O`, the Potency result in experiment [1], in experiment [2], in experiment [3] and in experiment [4] was “inactive” each time.
Regarding `COc1cc(N2CCC(N3CCN(C)CC3)CC2)ccc1Nc1ncc(Cl)c(Nc2ccccc2S(=O)(=O)C(C)C)n1`, the Potency entry in experiment [1], in experiment [2], in experiment [3] and in experiment [4] was “inactive” in each case.
As to `CC1(C)Cc2c(-c3ccccc3)c(-c3ccc(Cl)cc3)c(CC(=O)O)n2C1`, the Potency result in experiment [1], in experiment [2], in experiment [3] and in experiment [4] was “inactive” throughout.
For the molecule `Cn1cc(-c2ccc3nnc(C(F)(F)c4ccc5ncccc5c4)n3n2)cn1`, the Potency result in experiment [1], in experiment [2], in experiment [3] and in experiment [4] was “inactive” in each case.
With `Cc1ccc(S(=O)(=O)Nc2cc(Cl)ccc2C(=O)Nc2nc(-c3ccccc3)cs2)cc1`, the Potency entry in experiment [1], in experiment [2], in experiment [3] and in experiment [4] was “inactive” throughout.
